The text below walks through data of PubChem BioAssay.

Calls of active or inactive are those of the source.

Assay [1] concerns the target Albumin (Bos taurus) (UniProt P02769). Kind of assay: bovine serum albumin binders on microarray, profiling panel, artefact control for SMM control protein annotation, biochemical, small-molecule microarray, Alexa647 label, 635/667 nm fluorescence (AID 1118).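 Note: score merges 667 nm emission intensity and signal-to-noise per printed compound spot.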 As to conditions: BSA-A647 binding, fluorescence 635 nm, higher = more signal.
The nature of assay [2]: small-molecule microarray binders of probe aXIP, primary screen, biochemical, NeuroSMM set, 635/667 nm fluorescence (AID 1119).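 Note: probe is the protein aXip251-270 applied at 1 µg/mL to compound-printed slides; binding of probe to printed compounds measured as 667 nm fluorescence plus signal to noise.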 As to conditions: higher = more signal, called active from +8 up or from −8 down.
Assay [3] can be described thus: small-molecule binders of probe aNOTCH3, primary screen, biochemical, small-molecule microarray, 635/667 nm fluorescence (AID 1120).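 Note: probe is a biotin-tagged antibody raised against NOTCH3 rather than NOTCH3 protein; score merges spot fluorescence near 667 nm with spot signal to noise.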 As to conditions: higher = more signal.
Assay [4] is described as follows: small-molecule binders of probe aNOTCH2, primary screen, biochemical, small-molecule microarray, 635/667 nm fluorescence (AID 1121).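 Note: score merges feature fluorescence read at 667 nm with its signal to noise.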 As to conditions: higher = more signal.
Assay [5] concerns the target Carbonic anhydrase 2 (Homo sapiens) (UniProt P00918). As to the kind of experiment: CAII small-molecule binders, profiling panel, biochemical, small-molecule microarray, Alexa647-labelled CAII (AID 1122). As to conditions: CAII-A647 binding fluorescence, higher = more signal.
Assay [6] can be described thus: COS7 lysate on small-molecule microarray, probe aHis, 635 nm (AID 1123).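 Note: z-score combines 667nm fluorescence intensity with signal-to-noise per printed compound spot.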 As to conditions: COS7 cell lysate, fluorescence, higher = more signal.
Assay [7] can be described thus: compound binding in COS7 lysate, probe aLAP1, primary screen, cell lysate, small-molecule microarray (AID 1124).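 Note: lysate comes from COS7 cells expressing LAP1 and is applied at 0.3 µg/mL; score merges spot fluorescence near 667 nm with signal-to-noise over triplicate slides.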 As to conditions: probe aLAP1, fluorescence, higher = more signal.
The subject of assay [8] is Sam68 (KHDRBS1). Kind of assay: Sam68 small-molecule binders, primary screen, biochemical, small-molecule microarray, 635 nm fluorescence (AID 1125).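 Note: score merges 667 nm channel intensity with signal to noise over triplicate slides.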 As to conditions: small-molecule microarray binding, higher = more signal.
Assay [9] has as its system Chordin-like protein 2 (CHRDL2). As to the kind of experiment: CHRDL2 small-molecule binders, primary screen, biochemical, small-molecule microarray, 635 nm fluorescence (AID 1126).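 Note: printed compound slides probed with Chrdl2 protein at 4 µg/mL for 1 h at 4 C; score merges 667 nm emission intensity with signal to noise over three replicate slides.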 As to conditions: small-molecule microarray binding, fluorescence 635 nm; higher = more signal.
In assay [10] the target is Concanavalin-A (Canavalia ensiformis) (UniProt P02866). As to the kind of experiment: ConA small-molecule binders, primary screen, artefact control for SMM control protein annotation, biochemical, small-molecule microarray, Alexa647 label, 635 nm (AID 1127).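 Note: z combines 667 nm emission intensity with signal-to-noise across three replicate slides.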 As to conditions: ConA-A647 binding fluorescence, higher = more signal.
Assay [11] is described as follows: anti-His antibody binders, primary screen, artefact control for SMM control protein annotation, biochemical, small-molecule microarray, 635 nm fluorescence (AID 1128).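 Note: score merges feature fluorescence with signal-to-noise for each printed compound spot.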 As to conditions: anti-His Alexa647 antibody binding, higher = more signal.
Assay [12] relates to Human papillomavirus type 1a E7 protein (residues 1-88). Kind of assay: HPV1a E7 small-molecule binders, primary screen, biochemical, small-molecule microarray, residues 1-88, 635 nm (AID 1129). As to conditions: small-molecule microarray binding, fluorescence 635 nm; higher = more signal.
The target of assay [13] is Focal adhesion kinase 1 (Homo sapiens) (UniProt Q05397). Kind of assay: small-molecule microarray binders of FAK, primary screen, biochemical, 635/667 nm fluorescence, BSA, DTT (AID 1130).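 Note: composite of spot emission at 667 nm and signal to noise over triplicate slides.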 As to conditions: PTK2 binding, 635 nm fluorescence, higher = more signal.
The subject of assay [14] is Fibrinogen (Alexa647-labelled). As to the kind of experiment: fibrinogen binders on compound microarrays, profiling panel, artefact control for SMM control-protein annotation, biochemical, small-molecule microarray, 635/667 nm fluorescence (AID 1131).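 Note: z-score merges 667 nm fluorescence with per-spot signal-to-noise over triplicate slides.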 As to conditions: fibrinogen-A647 binding fluorescence, higher = more signal.
The target in assay [15] is Follistatin (Homo sapiens) (UniProt P19883). Kind of assay: follistatin binders on small-molecule microarrays, primary screen, biochemical, small-molecule microarray, 635/667 nm fluorescence (AID 1132). As to conditions: FST binding, 635 nm fluorescence, higher = more signal.
For assay [16], the target named is Fibroblast growth factor 2 (Homo sapiens) (UniProt P09038). As to the kind of experiment: FGF2 binders on small-molecule microarrays, primary screen, biochemical, small-molecule microarray, 635/667 nm fluorescence (AID 1133). As to conditions: small-molecule microarray binding, FGF2, fluorescence 635/667; higher = more signal.
Assay [17] can be described thus: mitochondrial membrane potential change in A549 cells, profiling panel, cell-based, JC-1 fluorescence, basal, 24 h, 100 nL (AID 1138).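 Note: A549 lung adenocarcinoma cells under basal conditions with no added stimulus; test concentration not given here.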 As to conditions: higher = more signal.
Assay [18] relates to Lefty1. As to the kind of experiment: Lefty1 binders on small-molecule microarrays, primary screen, biochemical, small-molecule microarray, 635/667 nm fluorescence (AID 1139). As to conditions: small-molecule microarray binding, fluorescence 635/667; higher = more signal.
For assay [19], the system named is wheat germ agglutinin (Triticum aestivum), Alexa647-labelled. As to the kind of experiment: wheat germ agglutinin binders on compound microarrays, profiling panel, artefact control for SMM control-protein annotation, biochemical, small-molecule microarray, 635/667 nm fluorescence (AID 1140).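 Note: score merges 667 nm feature emission with signal to noise over triplicate slides.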 As to conditions: WGA-A647 binding, 635 nm fluorescence, higher = more signal.

In assay [20] the target is Luciferin 4-monooxygenase (Photinus pyralis) (UniProt P08659). As to the kind of experiment: firefly luciferase enzyme inhibitors, primary screen, biochemical, luminescence, purified enzyme, 2006 set (AID 1141).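 Note: cell-free assay with purified firefly luciferase at 100 ng per well in PBS; test concentration not given here.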 As to conditions: SteadyGlo luminescence, 30 min, higher = more signal, called active from +8 up or from −8 down.
Chain of Luciferin 4-monooxygenase (Photinus pyralis) (P08659 whole entry, looked up): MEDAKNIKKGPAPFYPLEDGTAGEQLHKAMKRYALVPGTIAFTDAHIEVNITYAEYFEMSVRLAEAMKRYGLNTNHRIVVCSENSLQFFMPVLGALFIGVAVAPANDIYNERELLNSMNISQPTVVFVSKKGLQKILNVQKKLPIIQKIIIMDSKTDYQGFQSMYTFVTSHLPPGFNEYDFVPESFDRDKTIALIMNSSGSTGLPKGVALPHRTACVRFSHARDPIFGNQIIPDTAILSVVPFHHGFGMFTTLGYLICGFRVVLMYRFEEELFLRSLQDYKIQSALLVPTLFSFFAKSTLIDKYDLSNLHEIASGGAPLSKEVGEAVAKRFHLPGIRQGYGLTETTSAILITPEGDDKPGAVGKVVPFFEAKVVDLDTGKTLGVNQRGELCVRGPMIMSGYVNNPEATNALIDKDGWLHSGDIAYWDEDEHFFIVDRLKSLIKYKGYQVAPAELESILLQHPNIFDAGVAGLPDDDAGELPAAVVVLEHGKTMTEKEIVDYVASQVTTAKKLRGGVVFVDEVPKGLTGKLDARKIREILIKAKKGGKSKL

Chain of Focal adhesion kinase 1 (Homo sapiens) (Q05397 whole entry, looked up): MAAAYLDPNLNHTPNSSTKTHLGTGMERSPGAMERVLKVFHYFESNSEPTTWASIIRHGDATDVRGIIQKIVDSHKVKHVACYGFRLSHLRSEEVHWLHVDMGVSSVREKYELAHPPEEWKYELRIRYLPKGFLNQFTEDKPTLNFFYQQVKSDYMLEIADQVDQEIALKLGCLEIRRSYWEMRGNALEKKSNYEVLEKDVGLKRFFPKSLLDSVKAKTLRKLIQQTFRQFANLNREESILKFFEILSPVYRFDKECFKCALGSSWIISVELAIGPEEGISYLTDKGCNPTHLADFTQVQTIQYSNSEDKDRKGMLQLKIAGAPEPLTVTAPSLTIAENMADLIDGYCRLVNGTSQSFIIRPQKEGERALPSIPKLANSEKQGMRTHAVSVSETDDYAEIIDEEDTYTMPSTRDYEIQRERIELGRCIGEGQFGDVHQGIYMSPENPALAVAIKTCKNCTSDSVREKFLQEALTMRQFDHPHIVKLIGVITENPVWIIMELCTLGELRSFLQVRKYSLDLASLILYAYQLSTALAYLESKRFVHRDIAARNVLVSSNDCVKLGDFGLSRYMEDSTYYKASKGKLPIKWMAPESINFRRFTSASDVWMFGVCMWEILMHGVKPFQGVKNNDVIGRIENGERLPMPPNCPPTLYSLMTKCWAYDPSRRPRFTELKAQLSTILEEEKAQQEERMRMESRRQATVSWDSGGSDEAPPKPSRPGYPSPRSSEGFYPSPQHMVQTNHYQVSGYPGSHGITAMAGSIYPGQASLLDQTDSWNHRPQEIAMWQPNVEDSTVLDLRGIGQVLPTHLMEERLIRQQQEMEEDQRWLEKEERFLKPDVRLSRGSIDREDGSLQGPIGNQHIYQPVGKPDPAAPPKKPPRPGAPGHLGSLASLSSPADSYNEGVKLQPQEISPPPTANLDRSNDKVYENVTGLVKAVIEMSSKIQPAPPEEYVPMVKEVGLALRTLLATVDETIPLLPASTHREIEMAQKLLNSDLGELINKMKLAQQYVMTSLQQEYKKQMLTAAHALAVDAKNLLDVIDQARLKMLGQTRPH
Chain of Concanavalin-A (Canavalia ensiformis) (P02866 whole entry, looked up): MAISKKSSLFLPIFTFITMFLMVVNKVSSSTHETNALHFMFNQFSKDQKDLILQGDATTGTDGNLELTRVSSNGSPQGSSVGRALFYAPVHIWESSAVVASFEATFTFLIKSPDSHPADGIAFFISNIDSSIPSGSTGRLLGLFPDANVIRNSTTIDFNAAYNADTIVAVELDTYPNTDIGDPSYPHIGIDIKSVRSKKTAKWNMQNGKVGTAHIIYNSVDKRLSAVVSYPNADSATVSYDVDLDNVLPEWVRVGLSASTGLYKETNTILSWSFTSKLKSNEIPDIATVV
Chain of Fibroblast growth factor 2 (Homo sapiens) (P09038 whole entry, looked up): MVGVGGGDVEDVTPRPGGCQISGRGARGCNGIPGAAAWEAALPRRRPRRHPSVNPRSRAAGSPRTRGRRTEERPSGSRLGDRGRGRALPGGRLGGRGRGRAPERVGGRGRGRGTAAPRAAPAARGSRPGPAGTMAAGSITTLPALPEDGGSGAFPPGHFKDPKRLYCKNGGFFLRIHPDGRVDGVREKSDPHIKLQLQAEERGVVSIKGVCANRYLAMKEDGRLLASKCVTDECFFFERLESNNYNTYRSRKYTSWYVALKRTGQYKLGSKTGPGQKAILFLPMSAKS
Chain of Albumin (Bos taurus) (P02769 whole entry, looked up): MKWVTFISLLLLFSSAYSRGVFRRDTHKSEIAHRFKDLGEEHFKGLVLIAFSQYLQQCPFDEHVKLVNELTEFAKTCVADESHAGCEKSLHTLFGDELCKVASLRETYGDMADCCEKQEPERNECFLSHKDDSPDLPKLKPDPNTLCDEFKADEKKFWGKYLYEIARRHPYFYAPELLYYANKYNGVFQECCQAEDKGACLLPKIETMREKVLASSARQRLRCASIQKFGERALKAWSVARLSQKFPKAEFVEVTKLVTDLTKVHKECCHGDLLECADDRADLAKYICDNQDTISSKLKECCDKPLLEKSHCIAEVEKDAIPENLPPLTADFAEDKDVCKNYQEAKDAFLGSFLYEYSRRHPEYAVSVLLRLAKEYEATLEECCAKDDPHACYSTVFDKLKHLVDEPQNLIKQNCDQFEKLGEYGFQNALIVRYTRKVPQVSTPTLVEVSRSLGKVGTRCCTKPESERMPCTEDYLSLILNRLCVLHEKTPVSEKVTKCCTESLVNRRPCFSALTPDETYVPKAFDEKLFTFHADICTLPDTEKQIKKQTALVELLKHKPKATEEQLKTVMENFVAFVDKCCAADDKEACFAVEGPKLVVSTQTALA
Chain of Follistatin (Homo sapiens) (P19883 whole entry, looked up): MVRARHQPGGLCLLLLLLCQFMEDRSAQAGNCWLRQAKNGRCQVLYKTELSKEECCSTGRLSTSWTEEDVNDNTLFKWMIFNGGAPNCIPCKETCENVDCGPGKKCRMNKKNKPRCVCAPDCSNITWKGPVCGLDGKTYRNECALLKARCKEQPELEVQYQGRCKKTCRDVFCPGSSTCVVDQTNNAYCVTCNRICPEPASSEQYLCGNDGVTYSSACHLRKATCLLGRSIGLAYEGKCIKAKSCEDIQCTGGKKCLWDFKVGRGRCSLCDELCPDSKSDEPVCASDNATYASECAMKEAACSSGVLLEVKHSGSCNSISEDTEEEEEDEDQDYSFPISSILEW

Regarding `CC1=C2[C@@H](CCc3ccccc3)OB(O)C[C@@H]2[C@@H]2C(=O)N(C)C(=O)[C@@H]2C1`, the composite z-score is 0.541 in [1]; 0.248 in assay [3]; -0.138 in assay [4]; 0.422 in [5]; 0.0513 in assay [6]; 0.76 in assay [7]. Besides, the composite z-score in [8] is 0.453; in assay [9], 0.723; in assay [10], 0.245; in assay [11], -0.463; in assay [12], 0.591; in assay [13], 0.0327. In addition, the composite z-score in assay [14] worked out at 0.762; in assay [15], 0.587; in assay [16], 0.509; in [18], 0.617; in [19], 0.344. Also, the composite Z-score in [2] was 0.706 (inactive). Moreover, the figures for the z-score in [17] and in assay [20] were -0.0475 and 0.143 (inactive), respectively.
Consider `CCOC(=O)C[C@H]1[C@H](OC(=O)c2cc3ccccc3oc2=O)[C@@H](NC(=O)c2ccccc2)c2cc(OCCCO)ccc2N1C(=O)c1ccccc1`, for which the composite z-score in assay [1] was -0.122; in [3] it was -0.0199; in assay [4] it was -0.147; in assay [5] it was -0.129; in assay [6], 0.236; in assay [7] it was -0.155. Also, the composite z-score turned out to be 0.64 in assay [8]; 0.498 in assay [9]; 0.535 in [10]; 0.29 in [11]; 0.828 in [12]; 0.138 in [13]. For the same compound, the composite z-score worked out at 0.37 in assay [14]; 0.744 in assay [15]; 1.18 in [16]; 0.443 in assay [18]; 0.0432 in assay [19]. Further, the composite Z-score in assay [2] is 0.0916 (inactive). The z-score is -0.816 in [17] and 0.713 (inactive) in [20].
Turning to `[N-]=[N+]=Nc1ccccc1[C@@H]1OC(c2ccc(OCCCO)cc2)=N[C@]1(Cc1ccccc1)C(=O)O`, the composite z-score in assay [1] was 0.893; in assay [3], 0.136; in assay [4] it was -0.0068; in assay [5] it was 0.62; in [6] it was 1.23; in assay [7], -0.25. For the same compound, the composite z-score in [8] is 1.3; in assay [9], 0.155; in assay [10] it was 0.665; in [11], 1.87; in assay [12], 1.21; in assay [13], 0.854. The composite z-score in assay [14] was 0.803; in [15], 1.31; in assay [16] it was 0.32; in assay [18] it was -0.028; in assay [19] it was 1.09. Moreover, in assay [2], the composite Z-score is 0.008 (inactive). Moreover, the z-score in [17] was 0.506; in assay [20], -9.46 (active).
On to `NC(=O)NCC#Cc1ccc2c(c1)[C@]1(C(=O)N2)[C@H](c2ccccc2OCCO)N2[C@H](c3ccccc3)[C@H](c3ccccc3)OC(=O)[C@H]2[C@@H]1C(=O)O`, for which the composite z-score in [1] was 0.276; in assay [3], -0.245; in [4], -0.0772; in [5], 0.496; in [6] it was 0.259; in assay [7], 0.931. For the same compound, the composite z-score in [8] is 0.293; in assay [9], -0.128; in [10] it was 0.96; in assay [11], -0.241; in assay [12], -0.464; in assay [13], -0.178. Further, the composite z-score in assay [14] was 0.277; in assay [15], 0.728; in assay [16], 0.387; in assay [18], 0.477; in assay [19], 0.225. Besides, in assay [2], the composite Z-score was 0.155 (inactive). Moreover, the z-score in assay [17] was -0.545; in assay [20] it was -0.521 (inactive).
As to `COc1ccc(C(=O)Nc2ccc(CN3C(=O)[C@]4(O[C@H](CC(=O)N5Cc6ccccc6C[C@H]5CO)[C@@H]([Si](C)(C)c5ccc(OC)cc5)[C@@H]4C)c4ccccc43)cc2)cc1`, the composite z-score in assay [1] is -0.254; in assay [3], -0.0377; in assay [4], -0.0995; in assay [5], 0.151; in assay [6], 1.1; in [7] it was 0.0688. In addition, the composite z-score in [8] was 1.17; in [9], 1.14; in [10] it was 0.67; in [11] it was 1.46; in assay [12], 1.16; in assay [13], 0.353. The composite z-score in assay [14] turned out to be 0.547; in assay [15] it was 1.1; in assay [16], 1.35; in assay [18], 1.08; in assay [19], 0.75. Moreover, the composite Z-score in assay [2] is -0.236 (inactive). In addition, the z-score in assay [17] was -0.615; in assay [20], -0.379 (inactive).
On to `CN(C)c1ccc(C(O)C2C=CC3C(=O)NC(=O)C3N2Nc2ccccn2)cc1` (stereo not given), for which the composite z-score in assay [1] is 0.396; in [3], -0.0419; in assay [4], 0.046; in [5] it was 0.788; in assay [6] it was 0.718; in assay [7] it was 0.282. In addition, the composite z-score in assay [8] was determined as 0.711; in assay [9], 0.987; in [10], 0.372; in assay [11] it was 0.909; in assay [12], 0.683; in assay [13] it was 0.304. Further, the composite z-score in [14] came out at 0.309; in assay [15] it was 1.32; in assay [16], 0.417; in assay [18], 0.783; in assay [19], 0.423. The composite Z-score in assay [2] is 0.378 (inactive). Besides, the values for the z-score in assay [17] and in assay [20] were 0.229 and -0.866 (inactive), respectively.
